In PubChem BioAssay AID2288 (National Center for Advancing Translational Sciences (NCATS), 2010):
Among all 340,000 compounds or so, fewer than 10 were called active. Inconclusive results (about 2%) are left out. The call rests on the fitted dose curve; in most records, active means well fitted curve in the direction sought with a large enough effect; inconclusive means small, poorly fitted or top-dose-only effect, or another doubt; inactive means no such curve, though single readings can be large or run the other way. The list is a sample of the results.

Assay: qHTS Assay for Modulators of miRNAs and/orActivators of miR-21;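 further: miR-21 action dims this reporter so a rising signal means less miR-21 action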
Details: HeLa miR-21 FLuc reporter, luciferase, 48 h; series mostly up to 38.3 µM
Text: MLSCN Grant: 1 R21 NS059478-01 Assay Provider: Qihong Huang, The Wistar Institute NCGC Assay Overview: MicroRNAs (miRNAs) are endogenously encoded small (~20-25 nucleotides), nonprotein-coding RNAs that are involved in post-transcriptional repression of target messenger RNAs (mRNAs) (Le and Hannon, 2004). Estimated to be involved in the regulation of 30% of all protein-coding mRNAs (Filipowicz et al., 2008), miRNAs play a significant role in many biological processes including cellular differentiation and tissue development (Ghildiyal and Zamore, 2009).
NCGC Assay Protocol Summary: Reagents: HeLa cells stably expressing firefly luciferase (FLuc) under the control of a CMV promoter (upstream) and a miR-21 binding sequence directly downstream of the gene. These cells endogenously express miR-21. Control compounds used were compound C3 (provided by collaborator), N6-phenyladenosine (MP Biomedicals, 0215379625), and DMSO. Assay Summary: 6uL of HeLa miR-21-FLuc cells in assay buffer (DMEM, Invitrogen #21063-029; 10% FBS, HyClone #SH30071.03) were dispensed at 2000cells/well (3.3 x 10^5 cells/mL) into Greiner solid-white TC-treated 1536-well plates using a Multidrop Combi (Thermo Fisher Scientific). Plates were incubated for one hour at 37 degree Celsius, 95% humidity, 5% CO2. These assay plates were then treated with 23nL of compound or DMSO using a Kalypsys pin tool, which allows for delivery of a 24-point titration of each compound to the assay plate, with a final compound concentration ranging from approximately 40uM to 5pM. Assay plates were then incubated for 48 hours. After incubation, plates were allowed to come to RT for one hour prior to delivery of 3uL of 3X luciferase detection reagent. After a 15 minute incubation to allow for cell lysis, luciferase activity was measured using a ViewLux CCD imager (PerkinElmer), with an average exposure time of 2-12 seconds. Keywords: NIH Roadmap, MLPCN, MLSMR, qHTS, miR-21, microRNA, firefly luciferase, FLuc.

outcome, inactive:
CC(C)Cn1c(-c2ccc(S(=O)(=O)N3CCOCC3)cc2)csc1=Nc1cc(Cl)ccc1Cl
O=C(Cc1ccc(Cl)cc1)NCC(c1cccs1)S(=O)(=O)c1ccc(Cl)cc1 (stereo not given)
COc1cc(OC)c(NC(=O)c2cnc(N3CCCC3)nc2C)cc1Cl
Cc1ccc(C(=O)COC(=O)C(Cc2c[nH]c3ccccc23)NC(=O)c2ccc(Br)cc2)cc1 (stereo not given)
Cc1cc(N2CCN(c3cccc(C(F)(F)F)c3)CC2)n2nc(-c3ccccc3)nc2n1
CCCNC(=O)c1ccc(Cn2c(SCC(N)=O)nc3ccccc3c2=O)cc1
Cn1c(=O)c(C(=O)O)nn(-c2ccccc2)c1=O
Cc1ccc(OCC(=O)Nc2ccc(OCc3cc(=O)n4c(C)csc4n3)cc2)cc1C
COc1cc(OC)c(NC(=O)c2c3c(nn2C)-c2ccccc2SC3)cc1Cl
COC(=O)c1ccccc1NC(=O)Cn1c(=O)n(-c2cccc(C(F)(F)F)c2)c(=O)c2c(C)c(C)sc21
Brc1ccc2c(c1)NC(c1cccnc1)=NC(c1ccccc1)=N2
CCOC(=O)c1cc(-c2ccccc2)n(CCC(=O)Nc2ccccc2CC)c1C
COc1ccccc1-c1nnc(C2CCN(C(=O)c3ccc(Cl)cc3)CC2)o1
CCCCN(C)c1nnc(NC(=O)Nc2ccc(Br)c(C)c2)s1
CCOC(=O)Cn1c(=O)n(C2CCCCC2)c2nc(-c3cccc(OC)c3)nc(C(N)=O)c21
Cc1cc(C)c(NC(=O)CCc2c(C)nc3c(c(C)nn3C(C)(C)C)c2C)c(C)c1
O=C(NC1CC(=O)N(c2ccc(F)cc2)C1)c1ccc(S(=O)(=O)N2CCCC2)cc1 (stereo not given)
Cc1ccc(-c2nnc(Nc3ccc(OCC(N)=O)cc3)c3ccccc23)cc1S(=O)(=O)NCC1CCCO1 (stereo not given)
O=C(c1ccc(Br)cc1)N(Cc1cccs1)c1ccc(F)cc1
CC1=C(C(=O)OCC2CCCCC2)C(c2c(F)cccc2Cl)CC(=O)N1 (stereo not given)
Cc1ccc(OCCSc2nc(C)c(Cc3ccccc3)c(=O)[nH]2)cc1
CCOc1ccc(-c2cc(C)n3nc(C(=O)Nc4ccc(C)c(C)c4)cc3n2)cc1
Cc1ccc2oc3c(c(=O)c2c1)C(c1ccc(O)cc1)N(Cc1ccc2c(c1)OCO2)C3=O (stereo not given)
COc1ccc(-c2cc(C(=O)Nc3sc4c(c3C(N)=O)CCCC4)no2)cc1
COc1cccc(-c2cc(C(=O)Nc3ccc(C)cc3)[nH]n2)c1
CCCCN(CC)CCCNC(=O)c1nn(C)c2c1CSc1ccccc1-2
Cc1ccccc1CNC(=O)c1cccc(NC(=O)c2nsc3ccccc23)c1
COc1cc(NC(=O)c2cc3ccc4cccnc4c3[nH]2)cc(OC)c1OC
Cc1nnc(NC(=O)CSc2nc3c([nH]c4ccccc43)c(=O)n2-c2cccc(Cl)c2)s1
Cc1ccc2nc(COc3ccccc3NC(=O)Nc3ccc(F)c(Cl)c3)cc(=O)n2c1
COc1ccc(-c2nc(Cn3c(=O)cc(C)c4c(C)nn(-c5ccccc5)c43)c(C)o2)c(OC)c1
CCOCCCNC(=O)c1ccc2nc(CCc3ccccc3)oc2c1
CCOc1cc(CNC(=O)c2sc3ncnc(N(C)C4CCCCC4)c3c2C)ccc1OC
Cc1ccc(C)c(Cn2c(C(=O)O)c(CNCc3cccs3)c3ccccc32)c1
CCCN1CCN(CCCNC(=O)c2cnn(-c3ccc(C)cc3)c2-n2cccc2)CC1
CCCCN(CC)C(=O)c1c[nH]c2ccc(S(=O)(=O)Nc3cccc(OC)c3)cc2c1=O
Cc1c(-c2nc(-c3ccc4c(c3)OCO4)no2)nnn1-c1ccc(Br)cc1F
O=C(NCc1cccnc1)C(=O)NCC(c1cccnc1)N1CCN(c2ccccc2)CC1 (stereo not given)
Cc1ccccc1C(=O)NCc1nc(-c2ccc(Cl)cc2)no1
CCOc1ccc(NC(=O)Cn2c(=O)n(CCCC(=O)NCc3ccc4c(c3)OCO4)c(=O)c3ccccc32)cc1
CCOc1ccc(Nc2oc(/C=C/c3ccc(F)cc3)nc2C#N)cc1
CCOc1ccc(OCC)c(NC(=O)c2cc(C)nc3c2c(C)nn3-c2cccc(Cl)c2C)c1
COC(=O)c1ccc(NC(=O)CCc2c(C)nc3c(c(C)nn3-c3ccc(C)cc3)c2C)cc1
COc1cc(Cl)c(NC(=O)CC(C)S(=O)(=O)c2cc3c(cc2C)NC(=O)CO3)c(OC)c1 (stereo not given)
Cc1ccc(CN2CCc3nc(N4CCN(C)CC4)ncc3C2)cc1
CCOC(=O)c1ccc2c(c1)N(Cc1cccc(OC)c1)C(=O)c1ccccc1S2(=O)=O
COc1ccc(Cc2nc3ccc(C(=O)NCc4ccccc4C)cc3o2)cc1
CCOC(=O)c1c(C)[nH]c(CCC(=O)NCCCN2CCN(c3cccc(Cl)c3)CC2)c1C
Cc1ccc(SCC(=O)Nc2ccc3oc(-c4ccccc4F)nc3c2)cc1
CN(C(=O)CSc1nc2ccccc2n1Cc1ccccc1C#N)c1ccccc1
CCc1nnc(SCc2nc(-c3cccc(C)c3)oc2C)c2cc3sc(C)cc3n12
COc1ccccc1N1CCN(c2ncnc3onc(-c4ccc(F)cc4)c23)CC1
CC(C)Oc1ccc(CNC(=O)C2CCN(c3nc4ccccc4n(C)c3=O)CC2)cc1
CC(C)c1ccc(NS(=O)(=O)c2ccc3[nH]cc(C(=O)NC4CCCC4)c(=O)c3c2)cc1
Cc1ccc(-n2nc(C)c3c(C)cc(=O)n(CC(=O)Nc4ccc(C(C)C)cc4)c32)cc1
O=C(NCCCO)c1nn(-c2ccc(Cl)cc2)nc1CO
COc1ccccc1CNC(=O)CCCn1c(=O)c2ccccc2n(CC(=O)Nc2ccc(C)cc2Cl)c1=O
COc1cccc(-n2c(=O)c3c(C)c(C(=O)N(C)C)sc3n(Cc3cccc(C)c3)c2=O)c1
CCOc1cccc2sc(N3CCN(C(=O)C4CC4)CC3)nc12
CCc1nn(CC(=O)N2CCN(c3ccc(Cl)cc3)CC2)c(=O)c2cc3occc3n12
CSc1ncc(C(=O)NCc2ccccc2Cl)c(C(F)(F)F)n1
COc1ccc(CC(=O)Nc2nnc3n2CCS3)cc1OC
Cc1ccc(-c2nn(CCC(=O)Nc3ccc(Cl)c(Cl)c3)c(=O)c3ccccc23)cc1
CCC(=O)Nc1ccccc1-c1nc2ccccc2n(CC(=O)Nc2ccc(C)c(C)c2)c1=O
CCN1CCc2nc3sc(C(=O)Nc4ccccc4OC(F)(F)F)c(N)c3cc2C1
CCOC(=O)c1cc(NC(=O)c2ccc(F)cc2)c(=O)n2c1oc1ccccc12
CCOc1ccc(N(CC)S(=O)(=O)N2CCCC(C(=O)NCc3ccc(SC)cc3)C2)cc1 (stereo not given)
COc1ccc(CNC(=O)CSc2n[nH]c(-c3ccc(F)cc3)n2)cc1
COc1ccc(CN2C(=O)C(NC(=O)c3cccc(C)c3)(C(F)(F)F)N=C2c2ccccc2)cc1 (stereo not given)
Cc1c(Cl)cccc1NC(=O)C(=O)NCCc1csc2nc(-c3ccccc3F)nn12
COCCNC(=O)CSc1c(C)cnc2c1c(=O)n(C)c(=O)n2C
O=C(c1ccccc1F)N1CCC(c2nc3c(nnn3Cc3cccc(F)c3)c(=O)[nH]2)CC1
COc1ccc(OC)c(NC(=O)CSC2=Nc3ccccc3C3=NC(CC(=O)NCc4ccc(F)cc4)C(=O)N23)c1 (stereo not given)
COc1ccccc1-c1nnc(SCC(N)=O)o1
COc1cc(NS(=O)(=O)c2ccc3c(c2)OCC(C(=O)N2CCCC2)O3)cc(OC)c1 (stereo not given)
Cc1ccc(C)c(NC(=O)CSC2=Nc3ccccc3N=C(c3ccc(F)cc3)C2)c1
Cc1cc(C)cc(NC(=O)Cc2csc(C)n2)c1
CCc1nccn1S(=O)(=O)c1cc(Br)ccc1Br
CC(=O)Nc1ccc(NC(=O)CSc2nnc3c4cc(Br)ccc4n(C)c3n2)cc1
Cc1ccc(C)c(CNC(=O)c2cc3ccccn3n2)c1
Cc1ccc(C)c(Cn2c(C)c(CNCc3ccc(F)cc3)c(C(=O)O)c2C)c1
CCOC(=O)c1ccc(NC(=O)CSc2nc3c([nH]c4ccccc43)c(=O)n2C)cc1
CCc1ccc(-n2nnc(-c3nc(-c4ccccc4)no3)c2C)cc1
O=C(NCCCN1CCN(c2cccc(Cl)c2)CC1)c1nnc(Cc2ccc(F)cc2Cl)o1
CCNC(=O)CC1C(=O)N(c2ccc(F)cc2)C(=O)N1Cc1ccc(C)cc1 (stereo not given)
CCOC(=O)c1[nH]c(C)c(CCC(=O)NCc2ccccc2C)c1C
COc1ccc(NC(=O)COCc2cc(-c3ccco3)on2)cc1
O=C(CCSCc1cccc(F)c1)NCc1ccccc1
CN(Cc1ccccc1)c1ccc(-c2nc(-c3ccccc3)no2)cc1[N+](=O)[O-]
Cc1ccc(C(=O)Nc2cc3c(cc2N2CCCC2)n(C)c(=O)c(=O)n3C)cc1
CCCOC(=O)c1c(NC(=O)c2cc3nc(-c4ccc(OC)cc4)cc(C(F)(F)F)n3n2)sc2c1CCCC2
Cc1ccc(-c2nc(CS(=O)(=O)CC(=O)NCc3ccccc3Cl)c(C)o2)cc1
Cc1nn(C(C)C(=O)NCCc2ccccc2)c(=O)c2c1sc1ccccc12 (stereo not given)
CCN(C(=O)Cn1cc(S(=O)(=O)N2CCN(c3ccccc3F)CC2)c2ccccc2c1=O)c1ccc(C)c(C)c1
CCOC(=O)c1cccc(NC(=O)c2cc(S(=O)(=O)N3CCCC(C)C3)cn2C)c1 (stereo not given)
